For part of these data: Measured potencies and affinities stand elsewhere. Calls of active or inactive are those of the source.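 The calls were made as follows, unless noted: active = fitted half-maximal concentration within the tested range, moderate curve steepness, significant signal drop, and little compound fluorescence or bead-linkage interference; inactive = the rest.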
What was measured:
[1] = biological target: Cell division control protein 42 homolog (Homo sapiens) (UniProt P60953); test: activated mutant Cdc42 GTP-binding inhibitors, dose response, biochemical, multiplex bead flow cytometry, Bodipy-FL-GTP (AID 1333;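 active = fitted half-maximal concentration within the tested dose range, moderate curve steepness, a statistically real signal drop, and little compound fluorescence or tag-binding interference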)
[2] = biological target: Cell division control protein 42 homolog (Homo sapiens) (UniProt P60953); test: wildtype Cdc42 GTP-binding inhibitors, dose response, biochemical, multiplex bead flow cytometry, Bodipy-FL-GTP (AID 1334); settings: bead-based flow cytometry, Bodipy-FL-GTP binding to GST-Cdc42; at 100 µM (top of the series) unless noted
[3] = biological target: GTPase HRas (Homo sapiens) (UniProt P01112); test: inhibitors of GTP binding to wildtype Ras, dose response, biochemical, multiplex bead flow cytometry (AID 1335;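 active = fitted half-maximal concentration within 10 nM to 100 µM, steepness 0.5 to 2, significant signal drop, low assay interference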); settings: bead-based flow cytometry, Bodipy-GTP binding to GST-Ras; at 100 µM (top of the series) unless noted
[4] = test system: Ras-related protein Rab-7a (dog), GTP binding; test: Rab7 GTP binding inhibitors, potency, dose response, biochemical, wildtype, multiplex bead flow cytometry (AID 1336; call rule not given here)
[5] = biological target: Ras-related C3 botulinum toxin substrate 1 (Homo sapiens) (UniProt P63000); test: wildtype Rac1 GTP binding inhibitors, dose response, biochemical, multiplex bead flow cytometry (AID 1340;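 active = dose curve with midpoint inside tested range, moderate steepness, plateau gap beyond fit error, low compound glow and bead-link interference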); settings: GST-Rac1 beads, Bodipy-FL-GTP binding; at 100 µM (top of the series) unless noted
[6] = biological target: GTPase HRas (Homo sapiens) (UniProt P01112); test: activated Ras mutant GTP binding inhibitors, dose response, biochemical, multiplex bead flow cytometry (AID 1341;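 active = dose-response curve with midpoint inside the tested range, moderate steepness, significant amplitude and little compound fluorescence or bead-attachment interference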;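 also: GST-tagged constitutively activated Ras mutant immobilized on beads and multiplexed with other GTPases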)

Sequence of Cell division control protein 42 homolog (Homo sapiens) (P60953 whole entry, looked up): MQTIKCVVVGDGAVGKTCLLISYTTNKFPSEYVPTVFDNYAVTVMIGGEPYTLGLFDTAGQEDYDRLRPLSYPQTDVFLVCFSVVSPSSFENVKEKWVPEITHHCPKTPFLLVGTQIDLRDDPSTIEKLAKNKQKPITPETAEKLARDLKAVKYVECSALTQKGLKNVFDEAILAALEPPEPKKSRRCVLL
Sequence of GTPase HRas (Homo sapiens) (P01112 whole entry, looked up): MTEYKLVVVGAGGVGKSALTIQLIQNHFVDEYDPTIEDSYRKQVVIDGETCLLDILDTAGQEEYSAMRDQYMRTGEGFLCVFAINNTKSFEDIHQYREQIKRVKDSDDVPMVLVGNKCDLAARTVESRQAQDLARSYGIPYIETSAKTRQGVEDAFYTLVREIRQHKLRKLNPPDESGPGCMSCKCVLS

| SMILES | outcome [1] | fluorescence, percent of control (lower = inhibition) [2] [%] | GTP binding, percent of control [3] [%] | outcome [4] | GTP binding signal, raw median fluorescence (lower = inhibition) (MCF (arbitrary fluorescence units)) [5] | outcome [6] |
| --- | --- | --- | --- | --- | --- | --- |
| Cc1ccc(C(=O)O)c(NCc2c(C)cccc2C)n1 | inactive | 58.8 | 224 | inactive | 54.1 | inactive |
| COc1ccc(-c2c(C)[nH]n3c(=O)c(Cc4ccccc4)c(C)nc23)cc1 | inactive | 33.9 | 79 | inactive | 217 | inactive |
| COc1cc2ccccc2cc1C(=O)NC(=S)Nc1cccc(C(=O)O)c1 | inactive | 33.8 | 83.3 | inactive | 174 | inactive |
| Cc1ccc(C2=NN(S(=O)(=O)c3ccccc3)C(c3ccccc3O)C2)cc1 (stereo not given) | inactive | 50.2 | 104 | inactive | 158 | inactive |
| Nc1nonc1C(=O)NCCN=Cc1cc(Cc2ccccc2)cc(Br)c1O | inactive | 55.5 | 59 | inactive | 192 | inactive |
| O=c1c2ccccc2nc2ccc(NCc3cccs3)nn12 | inactive | 33.1 | 76.2 | inactive | 195 | inactive |
| O=C(NCc1cccs1)c1cccn2c(=O)c3sccc3nc12 | inactive | 32.6 | 69.2 | inactive | 138 | inactive |
| O=c1nc2c(O)cccn2c2c1c(=O)[nH]c1ccccc12 | inactive | 33.4 | 44.6 | inactive | 93 | inactive |
| O=C(N/N=C/c1ccco1)c1ccc(C(=O)N/N=C/c2ccco2)o1 | inactive | 32.1 | 72.4 | inactive | 184 | inactive |
| O=C(O)c1ccc(Nc2nc(-c3cccnc3)nc3ccccc23)cc1 | inactive | 27.9 | 66.3 | inactive | 142 | inactive |
| Cc1ccc(NCC(=O)c2ccccc2)cc1Cl | inactive | 36.3 | 80.6 | inactive | 256 | inactive |
| O=C(CN1C(=O)S/C(=C/c2cccnc2)C1=O)N1CCOCC1 | inactive | 54.1 | 68.5 | inactive | 221 | inactive |
| Cn1c(=O)cc(N2CCOCC2)[nH]c1=O | inactive | 37.4 | 84.8 | inactive | 262 | inactive |
| COCCNC(=S)Nc1cc(OC)c(OC)cc1C#N | inactive | 40.8 | 74.7 | inactive | 144 | inactive |
| O=C(O)c1ccccc1C(=O)OCc1ccccc1 | inactive | 105 | 365 | inactive | 408 | inactive |
| Nc1c(S(=O)(=O)c2cccc(Cl)c2)c2nc3ccccc3nc2n1/N=C/c1ccc(O)c(O)c1 | inactive | 54.4 | 91.7 | inactive | 99.4 | inactive |
| COc1ccc(CNCc2sc(C(=O)O)cc2C)cc1OC | inactive | 59.2 | 78.1 | inactive | 32.2 | inactive |
| Cn1c(SCCOc2ccccc2F)nc2ccccc2c1=O | inactive | 29.1 | 71.9 | inactive | 158 | inactive |
| O=c1[nH]c(N/N=C/c2ccc(O)cc2)nc2ccccc12 | inactive | 31.4 | 71 | inactive | 259 | inactive |
| COc1ccc(Nc2nc(-c3c(C)nc4ncccn34)cs2)cc1 | inactive | 29 | 66 | inactive | 140 | inactive |

| SMILES | outcome [1] | fluorescence, percent of control (lower = inhibition) [2] [%] | GTP binding, percent of control [3] [%] | outcome [4] | GTP binding signal, raw median fluorescence (lower = inhibition) (MCF (arbitrary fluorescence units)) [5] | outcome [6] |
| --- | --- | --- | --- | --- | --- | --- |
| CN(/N=C/c1ccco1)C1=NS(=O)(=O)c2ccccc21 | inactive | 32 | 74.9 | inactive | 206 | inactive |
| Cc1cc2ccccn2c1C(=O)c1cccc([N+](=O)[O-])c1 | inactive | 34 | 81.2 | inactive | 250 | inactive |
| COc1ccc(NC(=S)N(CCN(C)C)C(C)c2ccco2)cc1Cl (stereo not given) | inactive | 49.2 | 60.4 | inactive | 210 | inactive |
| CCN(CC)S(=O)(=O)c1ccc2oc(C(=O)N3CCc4ccccc4C3)c(C)c2c1 | inactive | 59.3 | 78 | inactive | 0 | inactive |
| O=C(/C=C/c1c(Cl)nc2ccccn12)N1CCCCC1 | inactive | 33.3 | 80.9 | inactive | 245 | inactive |
| NC(=O)c1cc2nc(-c3ccco3)cc(C(F)(F)F)n2n1 | inactive | 29.6 | 40.3 | inactive | 91.8 | inactive |
| Cc1ccccc1OCCn1cc(C(=O)O)c2ccccc21 | inactive | 96.9 | 131 | inactive | 83.8 | inactive |
| CCCCNC(=O)c1cc([N+](=O)[O-])[nH]n1 | inactive | 56.1 | 74.5 | inactive | 282 | inactive |
| CCC/C(O)=C1\C(=O)CC(C)(C)CC1=Nc1ccccc1OC | inactive | 41.5 | 88.8 | inactive | 276 | inactive |
| COc1ccc(-c2nn(-c3ccccc3)cc2C(=O)NCCCn2ccnc2)cc1 | inactive | 49.1 | 61.1 | inactive | 202 | inactive |
| Cc1ccc(OCCn2c(SCC(=O)O)nc3ccccc32)cc1 | inactive | 59 | 86.2 | inactive | 35.2 | inactive |
| COc1cc(C(=O)OCC(=O)Nc2ccc3c(c2)OC(F)(F)O3)ccc1OCc1c(C)noc1C | inactive | 52.4 | 53.9 | inactive | 186 | inactive |
| Nc1c(S(=O)(=O)c2ccccc2)c2nc3ccccc3nc2n1/N=C/c1cccc(O)c1 | inactive | 91.2 | 81.1 | inactive | 105 | inactive |
| CCn1c(=N)c(S(=O)(=O)c2ccc(C)cc2)cc2c(=O)n3ccccc3nc21 | inactive | 36.8 | 79.5 | inactive | 174 | inactive |
| NS(=O)(=O)c1ccc(Nc2nc(-c3ccc(O)cc3O)cs2)cc1 | inactive | 25.1 | 67.8 | inactive | 152 | inactive |
| O=C(NCc1cccnc1)c1cccn2c(=O)c3sccc3nc12 | inactive | 32.5 | 74.9 | inactive | 162 | inactive |
| COc1cccc(Nc2c(F)c(F)c(F)c(F)c2C(=O)O)c1 | inactive | 53.4 | 60.7 | inactive | 0 | inactive |
| CCOC(=O)C1(Cc2cccc(F)c2)CCN(Cc2nc(CC)[nH]c2C)CC1 | inactive | 48.2 | 90.4 | inactive | 274 | inactive |
| C/C(=N\Nc1ccc(S(N)(=O)=O)cc1[N+](=O)[O-])c1ccc2c(c1)OCO2 | inactive | 36.3 | 79.8 | inactive | 220 | inactive |
| Cc1ccc(-n2nc3c(SCCN4CCOCC4)nnc(C)c3c2C)cc1 | inactive | 49 | 64.6 | inactive | 194 | inactive |

| SMILES | outcome [1] | fluorescence, percent of control (lower = inhibition) [2] [%] | GTP binding, percent of control [3] [%] | outcome [4] | GTP binding signal, raw median fluorescence (lower = inhibition) (MCF (arbitrary fluorescence units)) [5] | outcome [6] |
| --- | --- | --- | --- | --- | --- | --- |
| Cc1ccc(O)c(N=Cc2cc(Cc3ccccc3)cc([N+](=O)[O-])c2O)c1 | inactive | 30.7 | 72.6 | inactive | 111 | inactive |
| O=C(O)c1cc([N+](=O)[O-])ccc1NCc1ccccc1 | inactive | 121 | 149 | inactive | 105 | inactive |
| C=C(C)COc1ccc(-c2n[nH]c(C)c2-c2ccc(Br)cc2)c(O)c1 | inactive | 32.9 | 78.5 | inactive | 265 | inactive |
| CC(C)C(=O)N1CCN(c2ccccc2NC(=O)c2cccc(Cl)c2)CC1 | inactive | 34.8 | 82.2 | inactive | 269 | inactive |
| NC(=O)NOCc1ncc(C(F)(F)F)cc1Cl | inactive | 36.2 | 81.2 | inactive | 274 | inactive |
| CCc1ccc(NC(=O)c2cc3c(C)nc4ccccc4c3o2)cc1 | inactive | 51.4 | 93.2 | inactive | 261 | inactive |
| COc1cc(N2CCCC2)c(OC)cc1/C=C(/C#N)c1ccc(Br)cc1 | inactive | 104 | 117 | inactive | 258 | inactive |
| C=CCOc1cccc(/C=N/NC(=O)CN(c2cc(Cl)ccc2OC)S(=O)(=O)c2ccc(C)c([N+](=O)[O-])c2)c1 | inactive | 50.3 | 56 | inactive | 0 | inactive |
| Cc1ccc(Nc2ncccc2C(=O)O)cc1 | inactive | 58.7 | 85.1 | inactive | 31.3 | inactive |
| COc1ccccc1-n1cc([C@@H]2C[C@H]3CN(c4ccccc4)C(=O)[C@]34CCCN24)cn1 | inactive | 71.8 | 119 | inactive | 293 | inactive |
| Cc1ccc(OCc2ccc(C(=O)Nc3nc4ccccc4n3Cc3ccccc3)o2)c([N+](=O)[O-])c1 | inactive | 48.5 | 60.3 | inactive | 193 | inactive |
| Cc1cccc(CCSc2ncccc2C(=O)O)c1 | inactive | 119 | 320 | inactive | 97 | inactive |
| O=C(O)C1=C[C@H](c2ccc(Br)cc2)C[C@H](OCc2ccc(CO)cc2)O1 | inactive | 30.3 | 82.5 | inactive | 230 | inactive |
| COc1cc(C)c2c(c1C=O)Oc1c(c(C)c(O)c3c1C(O)OC3=O)OC2=O (stereo not given) | inactive | 54.3 | 102 | inactive | 135 | inactive |
| Cc1cccc(/C=N/N(CCO)C2=NS(=O)(=O)c3ccccc32)c1 | inactive | 28.3 | 67.6 | inactive | 139 | inactive |
| CN1CCN(S(=O)(=O)c2cccc(C(=O)Nc3sc4c(c3C(N)=O)CCCC4)c2)CC1 | inactive | 43.6 | 57.3 | inactive | 150 | inactive |
| CCc1ccccc1NC(=O)N1C2CCCC1CC(NC(C)=O)C2 (stereo not given) | inactive | 102 | 152 | inactive | 191 | inactive |
| O=C(c1n[nH]c(=O)c2ccccc12)N1CCN(C2c3ccccc3-c3ccccc32)CC1 | inactive | 87 | 156 | inactive | 175 | inactive |
| COc1ccc(OC)c(CNCc2sc(C(=O)O)cc2C)c1 | inactive | 59.9 | 81.9 | inactive | 32.8 | inactive |
| O=C1C2CC=CCC2C(=O)N1c1ncn[nH]1 (stereo not given) | inactive | 97.2 | 161 | inactive | 189 | inactive |

Reference: PubChem BioAssay
